# Sampled rows, rich in hits. Any-hit rate of the full collection: about 0.96%.
# Texas Red fluor = compounds fluorescent in Texas Red spectral region; max dye-equivalent concentration, M; 0.06% of 59,000 active; Compound fluorescence, Texas Red channel, 547/618 nm; active compounds read high; AID 587; in the data active = max dye-equivalent concentration above about 10 nM; inconclusive = between about 1.1 nM and that limit
#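 qHTS profiling of intrinsic compound fluorescence; 100 mM Tris pH 8.0; 15 min RT; ex 547 / em 618 nm; response expressed as Texas Red dye-equivalent concentration from six-point plate standard.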
# A488 autofl = A488 region autofluorescence | compound autofluorescence, A488 spectral region, dye equivalency; Compound Type: qHTS ECL - MLSMR | max dye equivalency, M | 0.1% of 59,000 active
#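 Read-out: relative fluorescence at 480/540 nm, expressed as Alexa 488 dye-equivalent concentration from a six-point A488 standard included per plate. Conditions: 100 mM Tris, pH 8.0; 15 min incubation, room temperature.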
# A647 fluor = compound autofluorescence in A647 spectral region. Compound fluorescence, A647 channel (570/671 nm), Tris buffer. max dye-equivalent concentration, M. 59,000 tested, under 10 active;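 also: values scaled relative to a standard on each plate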
#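 Tris 100 mM pH 8.0; cpd + A647 stds pin-transferred; 15 min RT; CCD imager, ex 570/em 671. Output = A647-equivalent conc. per cpd conc.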
# Fluorescein fluor = compound autofluorescence in fluorescein spectral region. 0.91% of 59,000 active. Compound autofluorescence, 480/540 nm, fluorescein-equivalent; active compounds read high. AID 593. max fluorescein-equivalent concentration, M; in the data active = max fluorescein-equivalent concentration above about 10 nM; inconclusive = between about 1.1 nM and that limit
#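 Each compound is tested across a concentration series in 100 mM Tris buffer at pH 8.0. After 15 min at room temperature, plates are imaged with 480 nm excitation and 540 nm emission filters, and intensities are converted to fluorescein-equivalent values.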
# Resorufin fluor = compound fluoresces in the resorufin spectral region | max dye-equivalent concentration, M | AID 588 | 0.04% of 59,000 active | Compound fluorescence, resorufin region 547/598 nm, buffer; active compounds read high
#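 Compounds in 100 mM Tris, pH 8.0, incubated 15 min at room temperature, then fluorescence read at 547 nm excitation/598 nm emission. Signal converted to dye-equivalent concentration via an on-plate six-point resorufin standard curve, per compound concentration.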
# Rhodamine fluor = rhodamine region autofluorescence; max dye-equivalent concentration, M; Rhodamine-region fluorescence, 547/598 nm, Tris buffer; active compounds read high; 0.05% of 59,000 active; in the data active = max dye-equivalent concentration above about 11 nM; inconclusive = between about 1.1 nM and that limit
#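 qHTS spectral profiling of compounds without any target or enzyme present, in pH 8.0 Tris buffer; plates were read after a 15-minute room-temperature incubation using the rhodamine-region filter set.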
# * = called active by the depositor; i = inactive; u = inconclusive; ! = a repeat was not active. Unless noted, no rule for the calls is given here.
SMILES,Texas Red fluor,A488 autofl,A647 fluor,Fluorescein fluor,Resorufin fluor,Rhodamine fluor
O=c1cc(-c2ccccc2)oc2cc(O[C@H]3O[C@H](CO)[C@@H](O)[C@H](O)[C@@H]3O)c(O)c(O)c12,i,i,1.42e-08,i,i,i
Cc1nccn1-c1c2c(c(C#N)c3nc4ccccc4n13)CCCC2,u,i,2.06e-08,1.4e-08M*,i,i
O=C(O)CCc1c2ccc(=O)c(O)c-2oc2c(O)c(O)ccc12,i,i,1e-09,1.14e-08M*,i,i
CCOC(=O)CSc1nnc(N)s1,u,i,2.3e-09,u,i,i
CC1(C)Cc2c(c(-c3ccco3)[nH]c(=O)c2C#N)CS1,u,u,6.1e-09,8.7e-08M*,i,i
C[C@H]1CS(=O)(=O)CCN1/N=C\c1ccc([N+](=O)[O-])o1,i,i,2.4e-09,i,i,i
COc1ccccc1NC(=O)c1sc2nc(-c3ccco3)ccc2c1N,i,i,1e-09,i,i,i
CC(=O)C1=C(C)N=c2s/c(=C/c3ccc4c(c3)OCO4)c(=O)n2C1c1ccc(N(C)C)cc1 (stereo not drawn),i,i,2.5e-09,i,i,i
COc1cccc2c1C(=O)c1c(O)c3c(c(O)c1C2=O)C[C@@](O)(C(C)=O)C[C@@H]3O[C@H]1C[C@H](N)[C@H](O)[C@H](C)O1,6.51e-08M*,u,3.3e-09,2.21e-07M*,5.95e-08M*,6.36e-08M*
Oc1ccc2cccnc2c1,i,i,4.24e-08,1.61e-08M*,i,i
CCOc1cc(-c2ccc(N)c(OCC)c2)ccc1N,i,u,1e-09,9.79e-08M*,i,i
CCOC(=O)C1CCN(c2nc3ccccc3nc2C(C#N)C(=O)NCCc2ccccc2)CC1 (stereo not drawn),i,i,1e-09,2.3e-08M*,i,i
COc1nccc(Nc2ccccc2)c1C#N,u,i,1.69e-08,u,i,i
O=C1OC2(c3ccc(O)cc3Oc3cc(O)ccc32)c2c1c(-c1ccccc1)c(-c1ccccc1)c(-c1ccccc1)c2-c1ccccc1,i,2.29e-08M*,1e-09,4.81e-07M*,u,u
Cc1nnc2sc(-c3ccc(NC(=O)c4cccnc4)cc3)nn12,u,i,4.89e-08,u,i,i
CNC(=O)[C@@H]1O[C@@H](n2cnc3c(NCc4ccc(N)cc4)ncnc32)[C@@H](O)[C@H]1O,i,i,4.35e-08,u,i,i
CN(C)c1ncc2nc(-c3cccs3)c(=O)n(C3CC3)c2n1,i,i,1.37e-08,1.46e-08M*,i,i
Cc1ccc(S(=O)(=O)c2cc3c(=O)n4ccccc4nc3n(Cc3ccco3)c2=N)cc1C,i,i,4.08e-08,1.24e-08M*,i,i
CC(=O)C1(C)OC(N)=C(C#N)C(c2ccccc2)C1(C#N)C#N (stereo not drawn),i,i,3.2e-09,1.08e-08M*,i,i
COc1ncc2nc(-c3cn(C)c4ccccc34)c(=O)n(-c3ccccc3)c2n1,i,i,6.3e-09,1.52e-08M*,i,i
N#Cc1c(N2CCCCC2)nc(N2CCCCC2)c2c1CCN(Cc1ccccc1)C2,i,u,1.3e-09,4.8e-08M*,i,i
Nc1n[nH]c2ccccc12,2.87e-08M*,i,4.36e-08,u,1.07e-08M*,1.55e-08M*
N/C(=N\O)c1cn([C@@H]2O[C@@H](CO)[C@H](O)[C@@H]2O)c2ncnc(NO)c12,i,i,2.2e-09,i,i,i
CCCC[S@@](=N)(=O)CC[C@@H](N)C(=O)O,i,i,1e-09,u,i,i
CC(=O)Nc1c2c3c(cccc3n(C)c1=O)C(=O)c1ccccc1-2,i,u,1e-09,1.74e-08M*,i,i
SMILES,Texas Red fluor,A488 autofl,A647 fluor,Fluorescein fluor,Resorufin fluor,Rhodamine fluor
COc1ccc(C(=O)N2CCC3(CCN(C(=O)Nc4cccc(C#N)c4)CC3)CC2)cc1,i,i,2.9e-09,i,i,i
CNc1ncnc2c1ncn2[C@H]1C[C@@H](OP(=O)(O)O)[C@H](COP(=O)(O)O)O1,i,i,1.3e-09,u,i,i
CCOC(=O)c1sc(SCC(=O)Nc2ccc(N(C)C)cc2)nc1N,i,i,1.55e-08,i,i,i
O=c1[nH]c(SCc2c(Cl)c(Cl)c(Cl)c(Cl)c2Cl)nc(=S)[nH]1,i,i,1e-09,i,i,i
c1ccc2c(-c3ccncc3)c[nH]c2c1,i,i,1e-09,u,i,i
OC[C@@H]1O[C@@H](n2cnc3c(NC4CCCC4)ncnc32)[C@@H](O)[C@H]1O,i,i,4.59e-08,u,i,i
COc1ccc(NC(=O)N2CCC3(CC2)CCN(C(=O)c2ccncc2)CC3)cc1,i,i,1e-09,i,i,i
CCOC(=O)CNC(=O)c1ccc2c(c1)OCCO2,i,i,1e-09,i,i,i
Brc1ccc(-c2nnc3sc(CN4CCC5(CC4)OCCO5)cn23)cc1,i,i,3.3e-09,1.14e-08M*,i,i
Nc1nc(Cl)nc2c1ncn2[C@@H]1O[C@@H](COP(=O)(O)OP(=O)(O)OP(=O)(O)O)[C@@H](O)[C@H]1O,i,i,2.7e-09,i,i,i
N#Cc1c(C(F)(F)F)cc(-c2ccccc2)nc1SCc1nc(N)nc(N2CCOCC2)n1,i,i,1e-09,1.62e-08M*,i,i
COc1[nH]c(/N=C/c2ccccc2)c(C#N)c1C#N,u,u,8e-09,3.58e-08M*,u,u
Nc1nc(Cn2nnc(-c3ccccc3F)n2)nc(N2CCOCC2)n1,i,i,1.79e-08,i,i,i
C=CCOc1cccc(C2C(C(=O)c3ccc(C)o3)=C(O)C(=O)N2c2nccs2)c1 (stereo not drawn),i,u,1.88e-08,3.62e-08M*,i,i
C[n+]1cc2c3c(ccc2c2ccc4cc5c(cc4c21)OCO5)OCO3,i,u,3.7e-09,2.96e-08M*,i,u
O=C(c1[nH]o[n+](=O)c1C(=O)c1csc2ccccc12)c1csc2ccccc12,i,i,1e-09,i,i,i
CCN1C(=O)/C(=C\N2CCCc3ccccc32)SC1=S,u,i,2.7e-09,2e-08M*,i,i
COC(=O)C1=C(C)NC(C)=C(C(=O)OC(C)C)[C@H]1c1cccc2nonc12,i,i,2.7e-09,1.16e-08M*,i,i
Cc1cccc(-c2c3c(=O)n(C)c(=O)n(C)c3c3cccnn23)c1,i,i,1e-09,1.06e-08M*,i,i
